Laboratory results reported in the supplement of paper PMC3484114.
± gives the standard deviation.

The molecules below were run on OVCAR-3-derived ovarian cancer stem-like cells (spheroids) (assay: cell growth relative to untreated control; higher = more growth (less inhibition)). Conditions: 2.29 µM; 96 h.
Procedure, shortened: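 Viability of stem-like cells from OVCAR-3 spheroids was assessed with TOX8 resazurin fluorescence at ex 560/em 590 nm. The cells had been trypsin-dissociated, seeded at 50,000 cells/mL in stem cell medium in ultra-low attachment 96-well plates and preincubated 24 h, then treated with compounds at 2.29 uM for 96 h at 37°C, 5% CO2, in 4 replicate wells, with fluorescence read after 4 h. Results were converted to percent growth against untreated wells after blank subtraction and Grubbs outlier removal.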

Compound | cell growth [%]
O=C([CH-]C(=O)C(F)(F)F)c1ccccc1.O=C([CH-]C(=O)C(F)(F)F)c1ccccc1.O=C([CH-]C(=O)C(F)(F)F)c1ccccc1.O=C([CH-]C(=O)C(F)(F)F)c1ccccc1.[Eu+3].c1ccncc1 | 104 ± 18
Cn1c(=O)[nH]c2nncnc2c1=O | 92.3 ± 13
CC[PH+](CC)CC.[Cl][Au] | 103 ± 27
C[n+]1ccc(-c2cc[n+](C)cc2)cc1 | 101 ± 11
COc1ccc(O)c2c(=O)c3c(OC)cc4c(c3oc12)[C@@H]1C=CO[C@@H]1O4 | 90.1 ± 25
O=C1N[C@@H]2C(=C[C@H](O)[C@@H](O)[C@H]2O)c2cc3c(c(O)c21)OCO3 | 111 ± 17
C/C(=N\N=C(/[Se])N1CC2CCC(CC2)C1)c1ccccn1 | 7.7 ± 2.4
CN(C)C(=S)SSC(=S)N(C)C | 103 ± 17
Fc1cccc(F)c1C1SCc2nc3ccccc3n21 (stereo unspecified) | 78.4 ± 9.6
C[n+]1cc2cc(O)c(O)cc2c2ccc3cc(O)c(O)cc3c21.c1ccncc1 | 91.8 ± 23
COc1cc2c(c3oc4cccc(O)c4c(=O)c13)[C@@H]1C=CO[C@@H]1O2 | 112 ± 22
CC[C@H](C)[C@@H]1NC(=O)[C@@H](NC(=O)c2c3nc4c(C(=O)N[C@@H]5C(=O)N[C@@H](C(C)C)C(=O)N6CCC[C@H]6C(=O)N(C)CC(=O)N(C)[C@@H](C(C)C)C(=O)O[C@@H]5C)ccc(C)c4oc-3c(C)c(=O)c2N)[C@@H](C)OC(=O)[C@H](C(C)C)N(C)C(=O)CN(C)C(=O)[C@@H]2CCCN2C1=O | 10.9 ± 3.5
CC[C@@]1(O)C[C@H](O[C@H]2C[C@H](N(C)C)[C@H](O)[C@H](C)O2)c2c(cc3c(c2O)C(=O)c2c(O)ccc(O)c2C3=O)[C@H]1C(=O)OC | 50.3 ± 31
COc1cc([C@H]2c3cc4c(cc3C[C@@H]3COC(=O)[C@H]32)OCO4)cc(OC)c1OC | 39.5 ± 18
COc1ccc(C[C@@H]2NC[C@@H](O)[C@@H]2OC(C)=O)cc1 | 94.2 ± 33
C=C1C(=O)O[C@@H]2C[C@@H](C)[C@@H]3C=CC(=O)[C@@]3(C)[C@@H](O)[C@H]12 | 14.5 ± 2.5

Compound | cell growth [%]
CC1=C[C@H]2O[C@@H]3[C@H](O)[C@@H](O)[C@@](C)([C@@]2(CO)CC1)[C@]31CO1 | 36 ± 10
S=C=NCc1ccccc1 | 109 ± 28
CC[C@](C)(O)C(=O)O[C@H]1C(=O)O[C@@H]2C[C@H]3C(C)=CC(=O)[C@@H](O)[C@]3(C)[C@H]3C4(O)OC[C@]32[C@@H]1[C@@H](C)[C@H]4O | 35.2 ± 15
O=C1N[C@H]2[C@H](O)[C@H](O)[C@@H](O)[C@H](O)[C@@H]2c2cc3c(c(O)c21)OCO3 | 19.5 ± 2.6
CO[C@@H]1[C@H](O)C[C@@H](O[C@@H]2C[C@H](Oc3cc4cc5c(c(O)c4c(O)c3C)C(=O)[C@@H](O[C@H]3C[C@@H](O[C@H]4C[C@@H](O[C@H]6C[C@](C)(O)[C@@H](OC(C)=O)[C@H](C)O6)[C@H](O)[C@@H](C)O4)[C@H](O)[C@@H](C)O3)[C@H]([C@H](OC)C(=O)[C@@H](O)[C@@H](C)O)C5)O[C@H](C)[C@@H]2OC(C)=O)O[C@@H]1C | 12.5 ± 3.1
N[C@@H](CN(O)N=O)C(=O)O | 105 ± 19
COc1cc([C@@H]2c3cc4c(c(O)c3C[C@H]3COC(=O)[C@@H]32)OCO4)cc(OC)c1O | 20.4 ± 5.8
CC12CCC(O)CC1CCC1C2CCC2(C)C(C3=CC(=O)OC3)CCC12O (stereo unspecified) | 26.5 ± 3.1
CC1Oc2cc3c(-c4c(O)cc(O)c5c(O)c6c(cc45)OC(C)C(C)C6=O)c(O)cc(O)c3c(O)c2C(=O)C1C (stereo unspecified) | 23.8 ± 48
c1csc(C[N+]23CN4CN(CN(C4)C2)C3)c1 | 108 ± 17
CCC[CH2][Sn]([CH2]CCC)([CH2]CCC)[O]c1cc(Cl)c(Cl)cc1Cl | 8.8 ± 3.7
CCOC(OCC)C(CC)[Se]c1ccccc1[N+](=O)[O-] (stereo unspecified) | 120 ± 21
N#Cc1cn([C@@H]2O[C@H](CO)[C@@H](O)[C@H]2O)c2ncnc(N)c12 | 8.9 ± 3.4
CC(C)OP(=O)(OC(C)C)C(N(C)C)P(=O)(OC(C)C)OC(C)C.[Cl][Sn]([Cl])([Cl])[c]1ccccc1 | 62.2 ± 17
COC1CC(OC2CCC3(C=O)C4CCC5(C)C(C6=CC(=O)OC6)CCC5(O)C4CCC3(O)C2)OC(C)C1OC1OC(CO)C(O)C(O)C1O (stereo unspecified) | 8.05 ± 3.3
